Screening data (PubChem)
In the library only some 15% were active in any assay of this set; here they are far more common.
SARS PLP yeast: SARS-CoV PLP inhibition in yeast | Potency, µM (highest dose often 32.9 µM), usual class: activators | hit rate 0.19% among 330,000 | S. cerevisiae expressing SARS-CoV PLpro, growth rescue; calls by dose curve; further: nearly all actives have a fitted effect of over 55% in size
HCMV inh: inhibitors of human cytomegalovirus; HFF cells, HCMV-luciferase reporter, 72 h; active compounds read low; activity change, negative = inhibition, % at 57.5 µM; hit rate 4.5% among 410,000; in the data active means activity change below about -60%; inconclusive means no clear call, values can overlap the other calls; inactive means above about -39%
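Compounds were evaluated in HFFs infected with an HCMV luciferase reporter virus (MOI 1 PFU/cell). Luciferase in lysates collected 72 h post infection served as the replication measure.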
Sm TGR block: S. mansoni TGR enzyme inhibition. Potency, µM (series often up to 114 µM), usual class: inhibitors. hit rate 3% among 360,000. Q962Y6. purified TGR, DTNB reduction, TNB absorbance 405 nm; further: nearly all actives have a fitted effect of over 60% in size
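First, TGR (20 nM dispensed) and NADPH were mixed with compound. Second, a 15 min room-temperature incubation followed. Third, further NADPH and then DTNB were added to start the reaction. Finally, TNB absorbance was monitored kinetically.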
HCV inhibitor: blocks hepatitis C virus. Huh7.5.1 HCVcc-Cre infection, luciferase reporter, 44 h. AID 651820. Potency, µM (highest dose often 41.8 µM), usual class: inhibitors. hit rate 3.4% among 340,000
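After 44 h co-culture of compound, cells and HCVcc-Cre (~0.5 moi), substrate is added for 15 min at room temperature and luciferase measured over 15 sec. Cells were seeded at 1,000/well and pre-cultured 4 h.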
Pf growth 48h: inhibits P. falciparum growth in the first generation, 48 h. hit rate 5.9% among 310,000. P. falciparum luciferase growth in erythrocytes, 48 h. AID 504832. Potency, µM (titrated, usually from 28.7 µM), most hits filed as inhibitors
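Growth was read as firefly luciferase luminescence after a 48 h, 37 C, 5% CO2 exposure of compounds to reporter-bearing P. falciparum cultures (0.1% parasitemia, 2% hematocrit final) in Albumax-supplemented RPMI 1640.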
Pf growth 96h: P. falciparum growth inhibition at 96 hours; hit rate 6.9% among 320,000; Potency, µM (series often up to 28.7 µM), most hits filed as inhibitors; P. falciparum luciferase reporter growth, 96 h; AID 504834
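Delayed-death screen, second-generation endpoint: infected erythrocytes, 2% hematocrit, 0.05% parasitemia final; 96 hours at 37 C, 5% CO2; luciferase detection reagent; luminescence decrease equals reduced growth.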
Hits are given with their value; ! = not active in a repeat; [ ] = another dose, or the depositor's remark. Unless noted, the call rests on the fitted dose curve; in most records, active means well fitted curve in the direction sought with a large enough effect; inconclusive means small, poorly fitted or top-dose-only effect, or another doubt; inactive means no such curve, though single readings can be large; an effect the other way counts as inactive or inconclusive.

For NS(=O)(=O)c1ccc(CCNC(=O)Cc2cccs2)cc1 the results were SARS PLP yeast inactive, HCMV inh inactive, Sm TGR block inactive, HCV inhibitor inactive, Pf growth 48h inactive and Pf growth 96h inconclusive.
Screening O=C1NC(=O)/C(=C\c2ccc(Br)o2)S1 returned SARS PLP yeast inactive, HCMV inh inactive, Sm TGR block 14µM, HCV inhibitor inactive, Pf growth 48h inactive and Pf growth 96h inactive.
`O=C(NC1CCOc2ccccc21)c1ccc(Cl)nc1` (configuration not stated) gave SARS PLP yeast inactive, HCMV inh inactive, Sm TGR block inactive, HCV inhibitor inactive, Pf growth 48h inactive and Pf growth 96h inactive.
Cc1ccc(Nc2nc(-c3c(C)nc4ccccn34)cs2)cc1 was read as SARS PLP yeast inactive, HCMV inh -101, Sm TGR block inactive, HCV inhibitor inconclusive, Pf growth 48h 12µM and Pf growth 96h 10µM.
O=C(Nc1ccccc1)C(=O)c1cn(CC(=O)N2CCCCC2)c2ccccc12 was read as SARS PLP yeast inactive, HCMV inh inactive, Sm TGR block inactive, HCV inhibitor inactive, Pf growth 48h inactive and Pf growth 96h 10µM.
`CCOC(=O)c1ccc(N2C(=O)c3n[nH]c(-c4ccco4)c3C2c2ccc(C(=O)OC)cc2)cc1` (configuration not stated) gave HCMV inh -80 and Sm TGR block inactive.
Screening CC(NC(=O)CN1C(=O)NC(Cc2ccccc2)(Cc2ccccc2)C1=O)C12CC3CC(CC(C3)C1)C2 (configuration not stated) returned SARS PLP yeast inactive, HCMV inh inactive, Sm TGR block inactive, HCV inhibitor inactive and Pf growth 96h 12µM.
COc1ccc(OCCOc2ccc(/C=C3\C(=N)N4N=C(C)SC4=NC3=O)cc2)cc1 was read as SARS PLP yeast inactive, HCMV inh inactive, Sm TGR block inactive, HCV inhibitor inactive, Pf growth 48h inactive and Pf growth 96h inactive.
Cc1ccc(CNC(=O)CS(=O)(=O)Cc2nc(-c3ccccc3C)oc2C)cc1 was read as HCMV inh -61 and Sm TGR block inactive.
COc1cccc(C2CC(=O)Nc3c2c(=O)n(C)c2ncnn32)c1OC (configuration not stated) was read as HCMV inh inactive and Sm TGR block inactive.
For CCN(CC)C(=O)Cn1cc(C(=O)C(=O)N(C)C2CCN(C)CC2)c2ccccc21 the results were SARS PLP yeast inactive, HCMV inh inactive, Sm TGR block inactive, Pf growth 48h inactive and Pf growth 96h inactive.
O=C(CC(c1ccc(F)cc1)c1ccco1)Nc1nccs1 (configuration not stated) was read as SARS PLP yeast inactive, HCMV inh inactive, Sm TGR block 39.8µM, HCV inhibitor inactive, Pf growth 48h inconclusive and Pf growth 96h inactive.
COc1ccc(CCNC(=O)CCc2cn(C)c3ccccc23)c(OC)c1OC was read as SARS PLP yeast inactive, HCMV inh inconclusive, Sm TGR block inactive, HCV inhibitor inconclusive, Pf growth 48h 12µM and Pf growth 96h inconclusive.
Screening CSc1ccc(CCNC(=O)CCc2c(C)nc3c4cccnc4nn3c2C)cc1 returned HCMV inh inactive and Sm TGR block inactive.
Screening CCCCNC(=O)c1ccc(CNc2c(N3CCC(C(=O)OCC)CC3)c(=O)c2=O)cc1 returned SARS PLP yeast inactive, HCMV inh -61.2!, Sm TGR block inactive, HCV inhibitor inconclusive, Pf growth 48h 11.7µM and Pf growth 96h inconclusive.
For O=S(=O)(c1ccc(NC(=S)NC23CC4CC(CC(C4)C2)C3)cc1)N1CCCCC1 the results were HCMV inh -90.
For CC1CC(C)CN(C(=O)Cn2cc(C=O)c3ccccc32)C1 (configuration not stated) the results were SARS PLP yeast inactive, HCMV inh inactive, Sm TGR block inactive, HCV inhibitor inactive, Pf growth 48h inactive and Pf growth 96h inactive.
`COc1ccc(CCNC(=O)/C(C#N)=C/c2cccc(OCc3ccccc3)c2)cc1OC` gave SARS PLP yeast inactive, HCMV inh inactive, Sm TGR block inactive, HCV inhibitor inconclusive, Pf growth 48h inconclusive and Pf growth 96h 12µM.
Screening O=C(NCc1cccnc1)NC1(C(F)(F)F)Oc2ccc(Cl)cc2O1 (configuration not stated) returned SARS PLP yeast inactive, Sm TGR block inactive, HCV inhibitor 10µM, Pf growth 48h inconclusive and Pf growth 96h inconclusive.
Cc1cccc(CC(=O)N[C@@H](Cc2ccccc2)C(O)c2nc3ccccc3[nH]2)c1 (some centres not stated) was read as HCMV inh inactive.
`CN(Cc1ccc2nonc2c1)Cc1nc(CC2CC2)no1` gave SARS PLP yeast inactive, HCMV inh inactive, Sm TGR block inactive, HCV inhibitor inactive, Pf growth 48h inactive and Pf growth 96h 2.33µM.
For O=C(Oc1c(CN2CCOCC2)cc(Cl)c2cccnc12)c1ccc(F)cc1 the results were SARS PLP yeast inactive, HCMV inh -97, Sm TGR block inactive, HCV inhibitor 10µM, Pf growth 48h 4.7µM and Pf growth 96h inactive.
`CC(C)Cn1c(CN2CCN(C)C(CCO)C2)nc2ccccc21` (configuration not stated) gave SARS PLP yeast inactive, HCMV inh inactive, Sm TGR block inactive, HCV inhibitor inactive, Pf growth 48h inactive and Pf growth 96h 9.3µM.
For O=c1c2[nH]c3ccccc3c2nc2n1CCS2 the results were SARS PLP yeast inactive, HCMV inh inactive, Sm TGR block inactive, HCV inhibitor inactive, Pf growth 48h inactive and Pf growth 96h inactive.
CC#CCN1c2ccccc2[C@]23C[C@@H](C(=O)OC)N(C(=O)C4CCC4)C2=NC(C(=O)OC)=C(C(=O)OC)[C@H]13 was read as SARS PLP yeast inactive, HCMV inh -75, Sm TGR block inactive, HCV inhibitor inactive[8.37 µM], Pf growth 48h inconclusive and Pf growth 96h inconclusive.
For CSc1ncc(C(=O)NCc2ccc(Cl)cc2)c(C(F)(F)F)n1 the results were HCMV inh inactive and Sm TGR block inactive.
`COc1ccc(NC(=O)N(C)C[C@H]2OCc3cnnn3CCCC(=O)N([C@H](C)CO)C[C@@H]2C)c(OC)c1` gave HCMV inh inactive.
For Cc1cccc(NC(=O)CSc2nnc([C@@H](N)Cc3c[nH]c4ccccc34)o2)c1C the results were SARS PLP yeast inactive, HCMV inh inactive, Sm TGR block inactive, HCV inhibitor inactive, Pf growth 48h inconclusive and Pf growth 96h 1.7µM.
COc1ccc(C(=O)NCCS(=O)(=O)NCc2ccco2)cc1 was read as SARS PLP yeast inactive, HCMV inh inactive, Sm TGR block 44.7µM, HCV inhibitor inactive, Pf growth 48h inactive and Pf growth 96h inactive.
`Nc1c(C(=O)Nc2ccc(Br)cc2)sc2nc(N3CCOCC3)c3c(c12)CCCC3` gave HCMV inh inactive.
